{
  "source": "the supplement of paper PMC6522484",
  "key": {"DLD1 [1]": {"test_system": "DLD1", "test": "cell viability (CellTiter-Glo) relative to plate median (fraction of plate median); higher = more viable cells", "conditions": "5 µM; treatment time 24 h; reporter: 7TFP", "summary_of_the_method": "(§1)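 Stable lentiviral TCF/Wnt firefly luciferase reporters (7TFP or TCF4/Wnt) were present in the colorectal cancer cell lines used. These cells received library compounds at a final 5 µM for 24 h, and parallel plates were read for firefly luciferase or CellTiterGlo luminescence. Each well was normalised to the plate median, and the value reported is the mean of two independent replicates.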"}, "HCT116": {"test_system": "HCT116", "test": "cell viability (CellTiter-Glo) relative to plate median (fraction of plate median); higher = more viable cells", "conditions": "5 µM; treatment time 24 h; reporter: TCF4/Wnt", "summary_of_the_method": "as §1"}, "SW480 [2]": {"test_system": "SW480", "test": "cell viability (CellTiter-Glo) relative to plate median (fraction of plate median); higher = more viable cells", "conditions": "5 µM; treatment time 24 h; reporter: 7TFP", "summary_of_the_method": "as §1"}, "DLD1 [3]": {"test_system": "DLD1", "test": "TCF/Wnt firefly luciferase reporter signal relative to plate median (fraction of plate median); higher = higher Wnt reporter signal", "conditions": "5 µM; treatment time 24 h; reporter: 7TFP", "summary_of_the_method": "as §1"}, "SW480 [4]": {"test_system": "SW480", "test": "TCF/Wnt firefly luciferase reporter signal relative to plate median (fraction of plate median); higher = higher Wnt reporter signal", "conditions": "5 µM; treatment time 24 h; reporter: 7TFP", "summary_of_the_method": "as §1"}},
  "note": "± gives the standard deviation of the averaged measurements.",
  "data": [
    {"smiles": "CC(=O)CCCCn1c(=O)c2c(ncn2C)n(C)c1=O", "values": [
      {"measurement": "cell viability", "setting": "DLD1 [1]", "result": "0.93 ± 0.015"},
      {"measurement": "cell viability", "setting": "HCT116", "result": "0.911 ± 0.054"},
      {"measurement": "cell viability", "setting": "SW480 [2]", "result": "0.94 ± 0.051"},
      {"measurement": "TCF/Wnt firefly luciferase reporter signal", "setting": "DLD1 [3]", "result": "1.15 ± 0.085"},
      {"measurement": "TCF/Wnt firefly luciferase reporter signal", "setting": "SW480 [4]", "result": "1.03 ± 0.014"}
    ]},
    {"smiles": "OCc1ccccc1O[C@@H]1O[C@H](CO)[C@@H](O)[C@H](O)[C@H]1O", "values": [
      {"measurement": "cell viability", "setting": "DLD1 [1]", "result": "0.971 ± 0.098"},
      {"measurement": "cell viability", "setting": "HCT116", "result": "0.971 ± 0.056"},
      {"measurement": "cell viability", "setting": "SW480 [2]", "result": "0.969 ± 0.0042"},
      {"measurement": "TCF/Wnt firefly luciferase reporter signal", "setting": "DLD1 [3]", "result": "0.862 ± 0.099"},
      {"measurement": "TCF/Wnt firefly luciferase reporter signal", "setting": "SW480 [4]", "result": "0.967 ± 0.042"}
    ]},
    {"smiles": "C/C(=C\\C(=O)OCCCCCCCCC(=O)O)C[C@@H]1OC[C@H](C[C@@H]2O[C@H]2[C@@H](C)[C@H](C)O)[C@@H](O)[C@H]1O", "values": [
      {"measurement": "cell viability", "setting": "DLD1 [1]", "result": "0.973 ± 0.052"},
      {"measurement": "cell viability", "setting": "HCT116", "result": "1 ± 0.025"},
      {"measurement": "cell viability", "setting": "SW480 [2]", "result": "0.939 ± 0.017"},
      {"measurement": "TCF/Wnt firefly luciferase reporter signal", "setting": "DLD1 [3]", "result": "0.9545 ± 0.0021"},
      {"measurement": "TCF/Wnt firefly luciferase reporter signal", "setting": "SW480 [4]", "result": "1.03 ± 0.028"}
    ]},
    {"smiles": "O=C1O[C@H]([C@@H](O)CO)C(O)=C1O", "values": [
      {"measurement": "cell viability", "setting": "DLD1 [1]", "result": "0.983 ± 0.024"},
      {"measurement": "cell viability", "setting": "HCT116", "result": "1.02 ± 0.12"},
      {"measurement": "cell viability", "setting": "SW480 [2]", "result": "1.01 ± 0.035"},
      {"measurement": "TCF/Wnt firefly luciferase reporter signal", "setting": "DLD1 [3]", "result": "0.87 ± 0.069"},
      {"measurement": "TCF/Wnt firefly luciferase reporter signal", "setting": "SW480 [4]", "result": "0.969 ± 0.073"}
    ]},
    {"smiles": "CC(=O)OCC1=C(C(=O)O)N2C(=O)[C@@H](NC(=O)CSc3ccncc3)[C@H]2SC1", "values": [
      {"measurement": "cell viability", "setting": "DLD1 [1]", "result": 1.05},
      {"measurement": "cell viability", "setting": "HCT116", "result": "1.065 ± 0.0071"},
      {"measurement": "cell viability", "setting": "SW480 [2]", "result": "1.14 ± 0.14"},
      {"measurement": "TCF/Wnt firefly luciferase reporter signal", "setting": "DLD1 [3]", "result": "0.985 ± 0.016"},
      {"measurement": "TCF/Wnt firefly luciferase reporter signal", "setting": "SW480 [4]", "result": "1.06 ± 0.057"}
    ]},
    {"smiles": "O=C1C=C2CC3(O)COc4c(ccc(O)c4O)C3=C2C=C1O", "note": "(stereo not given)", "values": [
      {"measurement": "cell viability", "setting": "DLD1 [1]", "result": "0.988 ± 0.073"},
      {"measurement": "cell viability", "setting": "HCT116", "result": "1.04 ± 0.065"},
      {"measurement": "cell viability", "setting": "SW480 [2]", "result": "1.06 ± 0.13"},
      {"measurement": "TCF/Wnt firefly luciferase reporter signal", "setting": "DLD1 [3]", "result": "0.943 ± 0.081"},
      {"measurement": "TCF/Wnt firefly luciferase reporter signal", "setting": "SW480 [4]", "result": 1.05}
    ]},
    {"smiles": "Fc1ccc(C(c2ccc(F)cc2)N2CCN(C/C=C/c3ccccc3)CC2)cc1", "values": [
      {"measurement": "cell viability", "setting": "DLD1 [1]", "result": "1.06 ± 0.042"},
      {"measurement": "cell viability", "setting": "HCT116", "result": "0.962 ± 0.069"},
      {"measurement": "cell viability", "setting": "SW480 [2]", "result": "1.06 ± 0.057"},
      {"measurement": "TCF/Wnt firefly luciferase reporter signal", "setting": "DLD1 [3]", "result": "0.961 ± 0.18"},
      {"measurement": "TCF/Wnt firefly luciferase reporter signal", "setting": "SW480 [4]", "result": "0.917 ± 0.016"}
    ]},
    {"smiles": "COc1cc2ccc(=O)oc2cc1O", "values": [
      {"measurement": "cell viability", "setting": "DLD1 [1]", "result": "1.09 ± 0.064"},
      {"measurement": "cell viability", "setting": "HCT116", "result": 1.09},
      {"measurement": "cell viability", "setting": "SW480 [2]", "result": "1.12 ± 0.085"},
      {"measurement": "TCF/Wnt firefly luciferase reporter signal", "setting": "DLD1 [3]", "result": "0.999 ± 0.059"},
      {"measurement": "TCF/Wnt firefly luciferase reporter signal", "setting": "SW480 [4]", "result": "0.892 ± 0.12"}
    ]},
    {"smiles": "CCCCOc1cc(C(=O)NCCN(CC)CC)c2ccccc2n1", "values": [
      {"measurement": "cell viability", "setting": "DLD1 [1]", "result": "0.973 ± 0.011"},
      {"measurement": "cell viability", "setting": "HCT116", "result": "0.926 ± 0.1"},
      {"measurement": "cell viability", "setting": "SW480 [2]", "result": 0.984},
      {"measurement": "TCF/Wnt firefly luciferase reporter signal", "setting": "DLD1 [3]", "result": "0.831 ± 0.05"},
      {"measurement": "TCF/Wnt firefly luciferase reporter signal", "setting": "SW480 [4]", "result": "0.964 ± 0.045"}
    ]},
    {"smiles": "Cc1cc(C(C)(C)C)c(O)c(C(C)(C)C)c1", "values": [
      {"measurement": "cell viability", "setting": "DLD1 [1]", "result": "0.926 ± 0.054"},
      {"measurement": "cell viability", "setting": "HCT116", "result": "0.925 ± 0.057"},
      {"measurement": "cell viability", "setting": "SW480 [2]", "result": "1.004 ± 0.0092"},
      {"measurement": "TCF/Wnt firefly luciferase reporter signal", "setting": "DLD1 [3]", "result": "1.04 ± 0.09"},
      {"measurement": "TCF/Wnt firefly luciferase reporter signal", "setting": "SW480 [4]", "result": "0.969 ± 0.011"}
    ]},
    {"smiles": "COc1cc2nc(N(C)CCCNC(=O)C3CCCO3)nc(N)c2cc1OC", "note": "(stereo not given)", "values": [
      {"measurement": "cell viability", "setting": "DLD1 [1]", "result": "1.01 ± 0.12"},
      {"measurement": "cell viability", "setting": "HCT116", "result": "0.973 ± 0.053"},
      {"measurement": "cell viability", "setting": "SW480 [2]", "result": "0.985 ± 0.035"},
      {"measurement": "TCF/Wnt firefly luciferase reporter signal", "setting": "DLD1 [3]", "result": "0.972 ± 0.069"},
      {"measurement": "TCF/Wnt firefly luciferase reporter signal", "setting": "SW480 [4]", "result": "0.905 ± 0.053"}
    ]},
    {"smiles": "COc1c2ccoc2cc2oc(=O)ccc12", "values": [
      {"measurement": "cell viability", "setting": "DLD1 [1]", "result": "1.02 ± 0.046"},
      {"measurement": "cell viability", "setting": "HCT116", "result": "0.946 ± 0.018"},
      {"measurement": "cell viability", "setting": "SW480 [2]", "result": "0.978 ± 0.015"},
      {"measurement": "TCF/Wnt firefly luciferase reporter signal", "setting": "DLD1 [3]", "result": "0.984 ± 0.093"},
      {"measurement": "TCF/Wnt firefly luciferase reporter signal", "setting": "SW480 [4]", "result": "1.01 ± 0.028"}
    ]},
    {"smiles": "Cc1ccc(C(C)C)cc2c(C)ccc1-2", "values": [
      {"measurement": "cell viability", "setting": "DLD1 [1]", "result": "1.04 ± 0.057"},
      {"measurement": "cell viability", "setting": "HCT116", "result": "1.085 ± 0.0071"},
      {"measurement": "cell viability", "setting": "SW480 [2]", "result": "1.06 ± 0.014"},
      {"measurement": "TCF/Wnt firefly luciferase reporter signal", "setting": "DLD1 [3]", "result": "1 ± 0.14"},
      {"measurement": "TCF/Wnt firefly luciferase reporter signal", "setting": "SW480 [4]", "result": "0.894 ± 0.16"}
    ]},
    {"smiles": "CCCCNS(=O)(=O)c1ccccc1", "note": "[N-butylbenzenesulphonamide (AB2)]", "values": [
      {"measurement": "cell viability", "setting": "DLD1 [1]", "result": "0.978 ± 0.19"},
      {"measurement": "cell viability", "setting": "HCT116", "result": "1 ± 0.022"},
      {"measurement": "cell viability", "setting": "SW480 [2]", "result": "0.964 ± 0.052"},
      {"measurement": "TCF/Wnt firefly luciferase reporter signal", "setting": "DLD1 [3]", "result": "0.908 ± 0.13"},
      {"measurement": "TCF/Wnt firefly luciferase reporter signal", "setting": "SW480 [4]", "result": "0.919 ± 0.14"}
    ]}
  ]
}
